The campaign covered roughly 400,000 compounds. About 13,000 (3.2%) were called active. Not shown: some 18% with an inconclusive outcome. The call rests on the fitted dose curve; in most records, active means well fitted cell-killing curve with a large enough effect; inconclusive means small, poorly fitted or top-dose-only effect, or effect the other way; inactive means flat fitted curve, though single readings scatter. The full list was thinned out, with actives kept by preference.
Test: qHTS assay for MDR1-selective chemotherapeutics: Primary screen using the drug-selected MDR subline cells KB-V1; further: nearly all actives have a fitted effect of over 60% in size
Settings: KB-V1 MDR cells viability, CellTiter-Glo, 72 h; series mostly up to 46.1 µM; activity change, negative = cytotoxicity: at the top concentration
Method in brief: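 KB-V1 MDR subline cells in DMEM (phenol-red free, 10% FBS) exposed to compounds in qHTS concentration series for 72 h at 37 degrees C. Viability read by CellTiter-Glo luminescence; concentration-effect curves fitted after normalization and correction.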
On the % scale 0 is the no-effect control and ±100 the full control effect; potency means the concentration at half of the fitted maximal effect.

Row | Compound | activity change, negative = cytotoxicity | Potency
1 | O=C(NCc1ccc(F)cc1)c1cc(C2CCCCN2C(=O)C2CCCCC2)on1 (stereo not given) | -3.92% (inactive) | 
2 | Cc1[nH]c2ccccc2c1C(=O)C(=O)N(C)c1ccccc1 | 10.4% (inactive) | 
3 | COCC1CCCCN1C(=O)c1cc(COc2ccc(C)c(C)c2)on1 (stereo not given) | -25.6% (inactive) | 
4 | O=C(CSc1ncc(CO)n1Cc1ccc(F)cc1)NCc1ccco1 | -4.36% (inactive) | 
5 | CCS(=O)(=O)N1Cc2ccccc2CC1C(=O)Nc1ccc(OC)cc1OC (stereo not given) | 3.09% (inactive) | 
6 | CCOc1ccccc1CNC(=O)c1cnc2c(-c3ccc(OCC)c(OCC)c3)c(C)nn2c1C | 0.381% (inactive) | 
7 | COc1ccc(C2CC(=O)N(Cc3ccccc3C)c3c2c(C)nn3-c2nc(C)cc(C)n2)c(OC)c1 (stereo not given) | -1.08% (inactive) | 
8 | COc1ccc(C(=NN)c2ccc(OC)cc2)cc1 | 7.65% (inactive) | 
9 | COc1ccc(NC(=O)c2nc(-n3nc(C)cc3C)ccc2Cl)cc1Cl | -16.4% (inactive) | 
10 | CCOc1cc(N2CCOCC2)c(OCC)cc1NC(=O)COc1cccc(Cl)c1 | -16.4% (inactive) | 
11 | CC1(C(=O)O)CCCN(C(=O)/C=C/c2ccccc2)C1 (stereo not given) | 3.16% (inactive) | 
12 | CCS(=O)(=O)N1Cc2ccccc2CC1C(=O)Nc1nc2ccc(F)cc2s1 (stereo not given) |  | 14.6 µM (active)
13 | O=C1C(Sc2cccc(F)c2)=C[C@@]2(O)CC[C@@H](O)[C@]1(Sc1cccc(F)c1)[C@H]2O | -13.7% (inactive) | 
14 | CCOc1ccc(-c2nonc2NC(=O)c2oc3ccc(C)cc3c2C)cc1OCC | 4.56% (inactive) | 
15 | C=CC[n+]1c(-c2ccc(C)cc2)csc1NNC(=O)Nc1ccccc1 |  | 14.6 µM (active)
16 | COc1cccc(CN2CCC(C(=O)NC(c3ccc4c(c3)OCO4)c3ccccn3)CC2)c1 (stereo not given) | 3.03% (inactive) | 
17 | S=C(NCC1CCCO1)N1CCN(c2ccc(Cl)c(Cl)c2)CC1 (stereo not given) |  | 7.31 µM (active)
18 | CC(C)OCCCn1c(SCC(=O)c2ccccc2)nc2c(sc3ccccc32)c1=O | -4.17% (inactive) | 
19 | COC(=O)C(C)Oc1ccc2c(c1)O/C(=C\c1cccc(Br)c1)C2=O (stereo not given) | 12.6% (inactive) | 
20 | O=C(NC1C2CC3CC(C2)CC1C3)c1ccc(N2CCNCC2)c([N+](=O)[O-])c1 (stereo not given) | -24.8% (inactive) | 
21 | C[C@H](CO)N1C[C@H](C)[C@@H](CN(C)C(=O)c2cccc(F)c2)Oc2cc(-c3cncnc3)ccc2S1(=O)=O | -5.26% (inactive) | 
22 | CCNC(=O)C1CCCN(C(=O)c2cc(F)ccc2C)CC1 (stereo not given) | -22.9% (inactive) | 
23 | O=C(O)C(=Cc1ccc([N+](=O)[O-])cc1)CCc1ccccc1 | 2.87% (inactive) | 
24 | COc1ccc(NC(=O)CSc2nnnn2-c2cccc(OC)c2)cc1 | 10.7% (inactive) | 
25 | COc1cccc(CN(C)C(=O)CC[C@H]2O[C@@H](n3cnc4c(NC(=O)c5ccccc5)ncnc43)[C@H](O)[C@@H]2O)c1 | 1.92% (inactive) | 

Row | Compound | activity change, negative = cytotoxicity | Potency
26 | O=C(c1ccc(N2CCOCC2)c([N+](=O)[O-])c1)N1CCN(c2ccccc2F)CC1 | -21.3% (inactive) | 
27 | COc1cc(OC)cc(C(=O)N[C@H](C(=O)NNC(=O)c2ccc(Br)cc2)C(C)C)c1 | -1.18% (inactive) | 
28 | Fc1ccc(CSc2nnc(-c3cc4c(s3)-c3ccccc3CC4)o2)cc1 |  | 20.6 µM (active)
29 | Cc1cc(O)ccc1-c1cc(C(=O)NCc2cc(C(F)(F)F)cc(C(F)(F)F)c2)[nH]n1 | 7.22% (inactive) | 
30 | COc1ccc(C(=O)NCC(c2ccc(N(C)C)cc2)N2CCc3ccccc32)c(OC)c1 (stereo not given) | 14.2% (inactive) | 
31 | O=C(Nc1ccccc1)c1ccccc1Br | 4.37% (inactive) | 
32 | Fc1ccc2[nH]c3c(N4CCN(Cc5ccc6c(c5)OCO6)CC4)ncnc3c2c1 |  | 9.2 µM (active)
33 | Cc1ccc(-c2nc3c(Cl)cc(C(F)(F)F)cn3c2Cc2cccc(Cl)c2)cc1 | -0.482% (inactive) | 
34 | COc1cc(OC)c(/C=N/NC(=O)c2ccc([N+](=O)[O-])cc2)cc1Br | 8.39% (inactive) | 
35 | Cc1ccc(C(=O)OCC(=O)NC2CCCCCCC2)cc1C | 17.9% (inactive) | 
36 | Cc1c(C(=O)Nc2ccccn2)oc2ccc(Br)cc12 |  | 11.6 µM (active)
37 | CCn1cc2nc(SCc3cccc(F)c3)n(CCc3ccccc3)c(=O)c2n1 | -1.77% (inactive) | 
38 | O=C1[C@H]2[C@@H](c3ccc(C(F)(F)F)cc3)N[C@]3(CCCN(Cc4ccc(Br)cc4)C3=O)[C@H]2C(=O)N1Cc1ccccc1 | -1.88% (inactive) | 
39 | COC(=O)C[C@H]1C[C@@H]2c3cc(NC(=O)Nc4ccccc4)ccc3O[C@@H]2[C@@H](CO)O1 | 12.4% (inactive) | 
40 | CN(c1ccccc1)S(=O)(=O)c1ccc(C(=O)N2CCN(c3ccccc3Cl)CC2)cc1 | -14.5% (inactive) | 
41 | Cc1ccc(C(=O)OCC(=O)N2CCCCCC2)cc1S(=O)(=O)N1CCOCC1 |  | 14.6 µM (active)
42 | Cc1cc(=O)[nH]c(SCC(=O)Nc2ccc(Br)cc2)n1 | 11.3% (inactive) | 
43 | O=C(Nc1ccc(Br)cc1)c1ccc(Br)c(S(=O)(=O)NCc2ccccc2)c1 |  | 13 µM (active)
44 | CCOC(=O)N1CCC(N(CCOC)C(=O)Nc2ccc(C)c(C)c2)CC1 |  | 4.11 µM (active)
45 | Cc1ccc2nc(COc3cccc(NC(=O)c4cccc(Cl)c4)c3)cc(=O)n2c1 | -2.75% (inactive) | 
46 | Cc1cccc(N2CCN(c3c(CN4CCCC4)c(=O)oc4ccccc34)CC2)c1C | 13.2% (inactive) | 
47 | O=C(NCCCN1CCOCC1)c1ccc(N2CCCC2)c([N+](=O)[O-])c1 | -11.8% (inactive) | 
48 | CCn1cc(C(=O)NCCc2ccccc2)c(=O)c2cc(S(=O)(=O)N3CCCCCC3)ccc21 | 7.64% (inactive) | 
49 | CSc1ccc(CN2CCC2(C)C(=O)Nc2ccc(C)c(O)c2)cc1 (stereo not given) | 4.69% (inactive) | 
50 | COC(=O)C[C@H]1C=C[C@H](NC(=O)c2ccc(F)cc2)[C@@H](CO)O1 | -15% (inactive) | 

Row | Compound | activity change, negative = cytotoxicity | Potency
51 | COc1ccccc1N1CCN(Cc2cc(OC)c3c(c2)OCO3)CC1 | -7.05% (inactive) | 
52 | Cc1cc(N2CCN(S(=O)(=O)c3ccc(C)c(C)c3)CC2)c2ccccc2n1 |  | 3.26 µM (active)
53 | CCN(c1ccccc1)S(=O)(=O)c1ccc(NC(=O)C(C)(C)C)cc1 |  | 11.6 µM (active)
54 | Cc1ccc2nc(NC(=O)C3CCN(S(=O)(=O)c4ccc5c(c4)oc(=O)n5C)CC3)sc2c1 | -18.1% (inactive) | 
55 | O=C(Cn1nnc(-c2ccc3c(c2)OCO3)n1)NCc1ccco1 | 17.1% (inactive) | 
56 | CC(C)(C)c1ccc(C(=O)NCCC(=O)NCc2ccco2)cc1 | -16.8% (inactive) | 
57 | Cc1ccc(Cc2c(-c3ccc(C)cc3)nc3c4ccccc4ccn23)cc1 | 2.79% (inactive) | 
58 | CC1CCCCN1C(=O)CCS(=O)(=O)Cc1ccccc1 (stereo not given) | 27.6% (inactive) | 
59 | CN(C(=O)CC(NC(=O)c1ccccc1)(c1ccccc1)c1ccccc1)c1ccccc1 |  | 10.3 µM (active)
60 | CCOc1ccc(-c2cc3nc(C4CCN(C(=O)OC(C)(C)C)CC4)c(C(=O)Nc4cccc(CC)c4)cn3n2)cc1 | 11.3% (inactive) | 
61 | O=C1CC(c2ccccc2)CC2=C1C(c1ccco1)n1nc(C(F)(F)F)nc1N2 (stereo not given) | 0% (inactive) | 
62 | Cc1cc2cc(CN(Cc3cccs3)Cc3nnnn3CC3CCCO3)c(=O)[nH]c2cc1C (stereo not given) | -10.7% (inactive) | 
63 | O=C(CC[C@H]1O[C@@H](n2ccc(=O)[nH]c2=O)[C@H](O)[C@@H]1O)N[C@H](Cc1ccccc1)C(=O)NCCCN1CCCC1=O | 0% (inactive) | 
64 | CSCCC(c1nnnn1Cc1ccccc1)N1CCN(C/C=C/c2ccccc2)CC1 (stereo not given) | -8.22% (inactive) | 
65 | COc1cccc(OCCOc2cccc(/C=N/n3cnnc3)c2)c1 |  | 18.4 µM (active)
66 | O[C@@H]1C[C@H](c2ccccc2)N(Cc2cccs2)C[C@H]1n1cc(C2CC2)nn1 | 18.2% (inactive) | 
67 | O=C1Nc2ccccc2NC(c2ccc3c(c2)OCO3)=C1N(Cc1ccc(F)cc1)C(=O)c1ccco1 | 0% (inactive) | 
68 | O=C(CC[C@H]1O[C@@H](n2ccc(=O)[nH]c2=O)[C@H](O)[C@@H]1O)N[C@H](Cc1ccccc1)C(=O)NCc1ccco1 | 3.99% (inactive) | 
69 | CN(C)/C=C/c1c(C#N)c(=O)ncn1Cc1ccccc1 | -13.6% (inactive) | 
70 | O=C(c1ccc(S(=O)(=O)N2CCOCC2)cc1)N1CCN(c2ccccc2)CC1 |  | 16.4 µM (active)
71 | COC(=O)c1c(-c2cccs2)csc1NC(=O)CSc1ncnc2sc(C)c(C)c12 |  | 18.4 µM (active)
72 | Nc1c(C(=O)NCc2ccccc2)nnn1Cc1cccc(Cl)c1 |  | 9.2 µM (active)
73 | CCc1nc(N2CCN(C(C)=O)CC2)c2c3c(sc2n1)CCCC3 | 0.835% (inactive) | 
74 | COC(=O)c1cc(NC(=O)CCS(=O)(=O)c2cc(Br)cc3c2N(C(=O)C2CC2)CC3)cc(C(=O)OC)c1 | 7.94% (inactive) | 
75 | COC(=O)c1ccccc1NC(=O)Cn1c(=O)cc(C)c2c(C)nn(-c3cccc(Cl)c3C)c21 | 3.13% (inactive) | 

From PubChem BioAssay AID1347076 (National Center for Advancing Translational Sciences (NCATS), 2019)
